Screening data from PubChem BioAssay.
Sampled rows, rich in hits. Any-hit rate of the full collection: about 1.3%.
UBC13 polyUb – blocks human UBC13 polyubiquitin chain formation; TR-FRET; inhibition, % at 20 µM; P61088; 330,000 tested, 0.47% active; AID 485273; in the data active means inhibition above about 45%, passing the limit was not always enough
Target sequence (P61088 whole entry, looked up): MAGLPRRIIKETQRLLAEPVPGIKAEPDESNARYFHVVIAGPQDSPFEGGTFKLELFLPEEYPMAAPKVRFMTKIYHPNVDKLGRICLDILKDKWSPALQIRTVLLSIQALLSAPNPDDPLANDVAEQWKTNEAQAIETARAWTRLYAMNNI
beta cell repl – MIN6 beta-cell proliferation induction | AID 2380 | 330,000 tested, 0.29% active | MIN6 cells proliferation, ATPlite luminescence, 48 h; cells starved in 0.2% serum; 100% = growth in 10% serum | proliferation, % at 10 µM;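 active means compounds whose signal lies at least 3.5 SD above the mean of all wells on their plate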
PREPL inhibitor – inhibitors of human prolyl oligopeptidase-like enzyme PREPL; Q4J6C6; recombinant PREPL, fluorescence polarization activity-based probe; inhibition, % at 5.96 µM; 320,000 tested, 0.68% active; AID 2751; in the data active means inhibition above about 43%
RAD52 inh – inhibitors of human RAD52 DNA annealing. P43351. recombinant RAD52 DNA annealing, FRET fluorescence. inhibition, % at 18.7 µM. 360,000 tested, 0.46% active. AID 651710;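 active means every replicate showing at least 50% inhibition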
Target sequence (P43351 whole entry, looked up): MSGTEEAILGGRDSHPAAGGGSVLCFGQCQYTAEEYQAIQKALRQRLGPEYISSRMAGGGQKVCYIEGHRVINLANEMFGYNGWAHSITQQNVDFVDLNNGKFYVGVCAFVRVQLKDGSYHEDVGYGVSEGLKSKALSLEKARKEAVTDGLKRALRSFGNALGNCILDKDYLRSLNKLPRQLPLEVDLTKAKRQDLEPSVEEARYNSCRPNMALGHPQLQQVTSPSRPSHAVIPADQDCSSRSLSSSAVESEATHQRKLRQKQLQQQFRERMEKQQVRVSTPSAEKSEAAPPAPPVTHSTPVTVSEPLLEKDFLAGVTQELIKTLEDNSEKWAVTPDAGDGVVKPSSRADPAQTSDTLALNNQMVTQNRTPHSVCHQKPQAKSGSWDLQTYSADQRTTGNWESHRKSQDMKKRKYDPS
FID counter – displaces DNA intercalator in HCV helicase counter-screen; AID 1845; inhibition, % at 7.9 µM; 290,000 tested, 0.17% active; DNA fluorescent intercalator displacement, fluorescence; in the data active means inhibition above about 37%;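 further: higher means more ethidium bromide displaced from hairpin DNA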
RAD54 inh – RAD54 (human) branch migration inhibition. Q92698. RAD54 Holliday junction branch migration, FAM/BHQ fluorescence. inhibition, % at 10.4 µM. 360,000 tested, 0.14% active. AID 602329;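 active means mean normalized replicate activity at least 40 and at least half of replicates scoring 40 or more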;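 further: inhibitors cause a drop in the FAM fluorescence signal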
DNA binder FP – binds DNA, flagging false RAD52 inhibitor hits; 1,000 tested, 8% active; AC50, µM; Salmon sperm DNA/acridine orange FP displacement, DNA binding; shares compounds with RAD52 inh;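 active means fitted half-maximal concentration for signal loss at or below twice the highest dose tested, in every separate run, actives reach about 64 µM in these data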
Hits are given with their value; - = inactive; . = no result given; ! = not active in a repeat.

SMILES	UBC13 polyUb	beta cell repl	PREPL inhibitor	RAD52 inh	FID counter	RAD54 inh	DNA binder FP
CCOC(CNc1ncnc2sc(-c3ccccc3)cc12)OCC	-	-	-	-	-	-	.
Cc1noc(C)c1S(=O)(=O)Nc1ccc2c(c1)C(=O)N([C@@H](C)CO)C[C@H](C)[C@H](CN(C)Cc1ccncc1)OCCCC[C@@H](C)O2	.	.	.	-	.	-	.
CCOC(=O)c1c(CSCc2ccccc2)oc2ccc(O)c(CN(C)C)c12	-	-	-	61	-	-	-
O=C1C(CSCc2ccccc2)NC(=S)N1c1ccccc1 (stereo not given)	-	-	-	56	-	-	-
O=C(C1CCCCC1)N1C[C@@H]2[C@H](c3ccccc31)[C@H](CO)N2C(=O)c1ccccc1	.	.	.	-	.	-	.
C[N+](C)(C)CC(=O)N1CCN(c2ccc3ccccc3n2)CC1	-	-	.	-	-	-	.
CC1CCN(CC(=O)Nc2ccc(N3CCCCCC3)cc2)CC1	-	-	-	75	-	.	-
O=c1oc(-c2ccccc2Br)nc2ccccc12	-	-	-	102	-	-	-
Nc1c(C(=O)NCc2ccccc2)c2nc3ccccc3nc2n1-c1ccc2c(c1)OCO2	-	-	-	.	-	-	.
O=C(Nc1ccccc1)Nc1ccc2c(c1)[C@H]1C[C@@H](CC(=O)N3CCOCC3)O[C@@H](CO)[C@H]1O2	.	.	.	.	.	-	.
O=C(CC1CC1)N1CC(=O)N2[C@H](CO)[C@H](c3ccc(C#Cc4ccccc4)cc3)[C@H]2C1	.	.	.	-	.	.	.
C[C@H](CO)N1C[C@H](C)[C@@H](CN(C)C(=O)Nc2ccc(F)cc2)Oc2ncc(-c3cccnc3)cc2C1=O	.	.	.	-	.	-	.
COc1cc(/C=C2\SC(=O)N(CCN)C2=O)ccc1OS(=O)(=O)c1cc(C)ccc1C	.	.	.	84	-	.	-
CN(C)CCCN=c1cc(-c2ccccc2)oc2ccc(Cl)cc12	.	.	.	80	-	.	28µM
C[C@H](CO)N1C[C@H](C)[C@@H](CN(C)Cc2ccccc2)Oc2ccc(NS(=O)(=O)c3ccccc3)cc2C1=O	.	.	.	-	.	-	.
C[C@@H]1CCCCO[C@@H](CN(C)C(=O)c2ccccc2)[C@@H](C)CN([C@H](C)CO)C(=O)c2cc(NS(=O)(=O)c3ccccc3)ccc2O1	.	.	.	-	.	-	.
CCN1CCN(Cc2ccc(C(=O)Nc3ccc(C)c(NCc4cnc(NC(=O)OC)cn4)c3)cc2C(F)(F)F)CC1	-	-	-	96!	-	-	-
CC(C)=N/N=C(/c1ccc([N+](=O)[O-])cc1)C12CN3CN(CN(C3)C1)C2	-	-	-	95	-	.	-
CCn1cc(C(=O)NN)c(=O)c2cc(F)c(N3CCN(C)CC3)cc21	-	-	-	97	-	-	-
O=C(NCCN1CCCC1)c1ccc2c(c1)N(Cc1cccc(Cl)c1)C(=O)c1ccccc1S2(=O)=O	-	-	-	-	-	-	.
COc1ccc2c(c1)c1ncn(CCN3CCNCC3)c(=O)c1n2C	-	-	-	-	-	.	.
C[C@@H]1CN([C@@H](C)CO)C(=O)c2cccc(NC(=O)c3cnccn3)c2O[C@@H]1CN(C)S(=O)(=O)c1cn(C)cn1	.	.	.	-	.	-	.
O=C(NCCN1CCOCC1)c1ccc2c(c1)N(Cc1cccc(F)c1)C(=O)c1ccccc1S2	-	-	-	-	-	.	.
O=[N+]([O-])c1ccc(COc2ccccc2CN2CCCC2)cc1	.	.	.	77	.	-	-
COc1ccc(-c2cn(CC(=O)N3CCN(C)CC3)nn2)cc1OC	.	.	.	-	.	-	.
SMILES	UBC13 polyUb	beta cell repl	PREPL inhibitor	RAD52 inh	FID counter	RAD54 inh	DNA binder FP
CN1C(=O)c2cc(NC(=O)c3ccc(F)c(F)c3)ccc2OC[C@@H]2O[C@H](CC(=O)N3CCOCC3)CC[C@H]21	.	.	.	-	.	-	.
Clc1ccc2[nH]c3c(c2c1)CNCC3	-	-	-	65	-	-	-
Cc1cccc(-c2ccc3[nH]c4c(c3c2)CCN2C[C@@H]([C@H](C)O)[C@@H](N(C)C(=O)NC3CCCCC3)C[C@@H]42)c1	.	.	.	-	.	-	.
CCN(CC)CCOC(=O)c1ccc([N+](=O)[O-])cc1	-	-	-	-	-	.	.
O=C(Nc1ccc(F)cc1)N1CC(=O)N2[C@H](C1)[C@H](c1ccc(C#Cc3ccc(F)cc3)cc1)[C@@H]2CO	.	.	.	-	.	.	.
Fc1ccc2c(c1)Sc1ccc(Cl)cc1CC2N1CCN(CCC2OCCO2)CC1 (stereo not given)	-	-	-	81	.	.	-
O=C(NCCCCCCCN1CCCCCCC1)C(C1CCCCC1)C1CCCCC1	.	.	.	82	.	.	-
Cc1cccn2c(=O)c3cc(C(=O)NCC4CCCO4)c(=N)n(CCN4CCOCC4)c3nc12 (stereo not given)	-	-	-	-	-	-	.
CC(=O)N1CCN(C(=O)CN2C(=O)NC(C)(c3ccc4ccccc4c3)C2=O)CC1 (stereo not given)	-	-	-	-	.	-	.
C/C=C/c1ccc([C@@H]2[C@@H](CN(C)C(=O)CC3CC3)N(C(=O)C3CC3)[C@H]2CO)cc1	.	.	.	.	.	-	.
Cc1ccc(-c2c[n+](CC(=O)Nc3nc(-c4ccc(F)cc4)cs3)c3n2CCC3)cc1	-	-	-	58	44	-	-
COc1ccc(-n2c(COc3ccc(Cl)cc3)nnc2SCc2ccc(C#N)cc2)cc1	-	-	-	.	-	-	.
CCN1/C(=C/c2sc(-c3ccccc3C)c[n+]2C)Sc2ccccc21	.	.	.	69	-	.	-
O=C(N[C@@H]1CC[C@H](CCn2cc(C3(O)CCCC3)nn2)O[C@@H]1CO)c1ccccc1F	.	.	.	-	.	-	.
FC(F)(F)c1ccc(CN2CCN(Cc3ccco3)CC2)cc1	-	-	-	97	-	-	-
O=C(NC1CCCCC1)N1CCNCC1	-	-	.	-	-	-	.
CCC(=O)N1CC(=O)N2[C@H](CO)[C@@H](c3ccc(-c4ccc(C#N)cc4)cc3)[C@@H]2C1	.	.	.	-	.	.	.
Nc1ccc2nc(-c3ccc(Cl)cc3)[nH]c2c1	-	-	-	51	.	-	-
CC(C)NC(=O)Nc1ccc2c(c1)C(=O)N([C@@H](C)CO)C[C@@H](C)[C@@H](CN(C)C(=O)NC(C)C)O2	.	.	.	-	.	-	.
COc1cc(OC)nc(Nc2nc(C(N)CCc3ccccc3)cs2)n1 (stereo not given)	.	.	.	62	.	-	-
O=C(c1cccnc1)N1CC(=O)N2[C@H](CO)[C@H](c3ccc(C#CCC4CCCC4)cc3)[C@@H]2C1	.	.	.	-	.	.	.
COc1ccc2sc(N(CCN(C)C)C(=O)c3ccc4ccccc4c3)nc2c1	-	-	-	56	-	-	-
C#CCOCCOCCOCCNc1nc(N2CCN(C(=O)[C@H]([C@@H](C)CC)n3cc([C@@H](N)CO)nn3)CC2)nc(N2CCN(C(=O)[C@H](CCCCN)n3cc([C@@H](N)CC(C)C)nn3)CC2)n1	-	-	-	52	43	.	-
O=c1oc(-c2cccnc2)nc2ccccc12	-	-	-	.	-	-	.
CCN1CCN(c2cc(C)c3cc(NC(=S)N4CCOCC4)ccc3n2)CC1	-	-	-	78	-	.	-
Cc1noc(C)c1S(=O)(=O)N(C)C[C@@H]1Oc2ccc(NC(=O)Nc3ccc4c(c3)OCO4)cc2C(=O)N([C@@H](C)CO)C[C@@H]1C	.	.	.	-	.	-	.
CCN1CCN(c2cc(C)c3cc(NC(=S)N(CC)CC)ccc3n2)CC1	-	-	-	68	-	.	-
C#CCOC(=O)c1ccccc1C(=O)n1nnc2ccccc21	-	-	-	.	-	-	.
CCN(CC)CCOC(=O)c1ccc(NC(=O)/C=C/c2cccs2)cc1	-	-	-	58	-	.	-
Cc1noc(C)c1NC(=O)N[C@H]1CC[C@@H](CC(=O)Nc2ccc(-c3ccccc3)cc2)O[C@@H]1CO	.	.	.	-	.	-	.
